Laboratory results reported in paper PMC5540273 (PLoS ONE, 2017).

Tested on: T1, PYK2
T1 construct: gene PTK2B
Details: concentration: 1 μM,replicates: in singlicate; n = 1
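Also: KINOMEscan kinase panel screen.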

SMILES	%Inh [%]
CNC(=O)c1ccccc1Sc1ccc2c(/C=C/c3ccccn3)n[nH]c2c1	20
O=C(NCCNc1ccnc(NCc2ccc(F)cc2)n1)c1cc2ccccc2s1 [GSK1379944]	14
CN(C)CCOc1ccc(-c2cc(-c3c[nH]nc3-c3ccccn3)ccn2)cc1 [GW835314]	0
CCN(CC)CCCCNc1ncc2cc(-c3c(Cl)cccc3Cl)c(NC(=O)NC(C)(C)C)nc2n1	4
CCN(CC)CCOc1ccc(Nc2ncc3cc(-c4c(Cl)cccc4Cl)c(=O)n(C)c3n2)cc1 [SB-601273]	56
Cc1cc2cn[nH]c2cc1-c1cccc2c(N)c(C(N)=O)nnc12	27
CC(C)Nc1cc(-c2ccc3c(N)n[nH]c3c2)nc(N)n1 [GSK2221681]	0
C[C@@H](Oc1cc(-c2cnn(C3CCNCC3)c2)cnc1N)c1c(Cl)ccc(F)c1Cl	80
Cl.Cl.Nc1nc(-c2ccc3c(N)n[nH]c3c2)cc(N2CCCC(NC(=O)c3ccccc3)C2)n1 (stereo not drawn) [GSK2286775]	15
CC(C)N1C(=O)Cc2cc(Nc3ncc(C(F)(F)F)c(NCc4cccc(S(C)(=O)=O)c4)n3)ccc21	22
Cl.Cl.NC[C@H](Cc1ccc(C(F)(F)F)cc1)NC(=O)c1cc(Br)c(-c2ccnc3[nH]ccc23)s1 [GSK1487252]	13
CN(C)CC(O)COc1ccc(Nc2nccc(-c3cnn4nc(N5CCOCC5)ccc34)n2)cc1 (stereo not drawn) [GW767488]	29
Cc1occc1-c1nc(N)c(OC[C@@H](N)Cc2c[nH]c3ccccc23)cc1-c1cc2c(C)n[nH]c2cn1 [GSK1660450]	0
Cc1ccc2c(-c3ccncc3)c(-c3ccc(F)cc3)nn2c1.Cl [GW461484]	0
C[C@H]1Oc2cc(cnc2N)-c2c(nn(C)c2C#N)CN(C)C(=O)c2ccc(F)cc21	99.6
NC(=O)c1cc(-c2ccccc2)cc2c(C3CCNCC3)c[nH]c12 [GSK301362]	37
C=CC(=O)Nc1cc2c(Nc3ccc(F)c(Cl)c3)ncnc2cc1OCCCN1CCOCC1 [GW781483]	1
CCn1c(-c2nonc2N)nc2c(C#CC(C)(C)O)nc(OCCN)cc21.Cl.Cl [GSK902056]	9
Cc1n[nH]c2ccc(-c3cc(OC[C@@H](N)Cc4ccccc4)cnc3-c3ccoc3)cc12.O=C(O)C(F)(F)F.O=C(O)C(F)(F)F [GSK507358]	40
Cl.Cl.NC[C@H](CC1CCCCC1)NC(=O)c1cc(Br)c(-c2ccnc3[nH]ccc23)s1 [GSK1581427]	20
COc1ccc(C[C@@H](CN)NC(=O)c2cc(Br)c(-c3ccnc4[nH]ccc34)s2)cc1.Cl.Cl [GSK1389063]	47
Cl.Oc1cc(-c2nc(-c3ccccc3)[nH]c2-c2ccncc2)ccc1Cl [SB-386023]	6
Nc1nc(Nc2ccccc2)cc(-c2ccc3c(N)n[nH]c3c2)n1 [GSK2225749]	0
O=C(NCCCN1CCOC1=O)c1cnc(NCc2cc(Cl)ccc2Cl)nc1NC1CCCC1	0

Tested on: QSK
Details: concentration: 1 μM,replicates: in singlicate; n = 1

SMILES	%Inh [%]
CNC(=O)c1ccccc1Sc1ccc2c(/C=C/c3ccccn3)n[nH]c2c1	0
O=C(NCCNc1ccnc(NCc2ccc(F)cc2)n1)c1cc2ccccc2s1 [GSK1379944]	7
CN(C)CCOc1ccc(-c2cc(-c3c[nH]nc3-c3ccccn3)ccn2)cc1 [GW835314]	9
Cc1cc(C(=O)Nc2ccc(Oc3ccc4nc(NC(=O)C5CC5)cn4n3)cc2)nn1-c1ccccc1	0
Cc1ccc(-n2nc(C(C)(C)C)cc2NC(=O)Nc2ccc(OCCN3CCOCC3)c3ccccc23)cc1 [GW839464]	1
CCN(CC)CCCCNc1ncc2cc(-c3c(Cl)cccc3Cl)c(NC(=O)NC(C)(C)C)nc2n1	39
CCN(CC)CCOc1ccc(Nc2ncc3cc(-c4c(Cl)cccc4Cl)c(=O)n(C)c3n2)cc1 [SB-601273]	95.6
Cc1cc2cn[nH]c2cc1-c1cccc2c(N)c(C(N)=O)nnc12	15
CC(C)Nc1cc(-c2ccc3c(N)n[nH]c3c2)nc(N)n1 [GSK2221681]	0
C[C@@H](Oc1cc(-c2cnn(C3CCNCC3)c2)cnc1N)c1c(Cl)ccc(F)c1Cl	0
Cl.Cl.Nc1nc(-c2ccc3c(N)n[nH]c3c2)cc(N2CCCC(NC(=O)c3ccccc3)C2)n1 (stereo not drawn) [GSK2286775]	0
CC(C)N1C(=O)Cc2cc(Nc3ncc(C(F)(F)F)c(NCc4cccc(S(C)(=O)=O)c4)n3)ccc21	0
Cl.Cl.NC[C@H](Cc1ccc(C(F)(F)F)cc1)NC(=O)c1cc(Br)c(-c2ccnc3[nH]ccc23)s1 [GSK1487252]	14
C[C@@H]1CCN(C(=O)CC#N)C[C@@H]1N(C)c1ncnc2[nH]ccc12	0
CN(C)CC(O)COc1ccc(Nc2nccc(-c3cnn4nc(N5CCOCC5)ccc34)n2)cc1 (stereo not drawn) [GW767488]	43
Cc1occc1-c1nc(N)c(OC[C@@H](N)Cc2c[nH]c3ccccc23)cc1-c1cc2c(C)n[nH]c2cn1 [GSK1660450]	90.4
Cc1ccc2c(-c3ccncc3)c(-c3ccc(F)cc3)nn2c1.Cl [GW461484]	1
C[C@H]1Oc2cc(cnc2N)-c2c(nn(C)c2C#N)CN(C)C(=O)c2ccc(F)cc21	0
NC(=O)c1cc(-c2ccccc2)cc2c(C3CCNCC3)c[nH]c12 [GSK301362]	13
C=CC(=O)Nc1cc2c(Nc3ccc(F)c(Cl)c3)ncnc2cc1OCCCN1CCOCC1 [GW781483]	1
CCn1c(-c2nonc2N)nc2c(C#CC(C)(C)O)nc(OCCN)cc21.Cl.Cl [GSK902056]	23
Cc1n[nH]c2ccc(-c3cc(OC[C@@H](N)Cc4ccccc4)cnc3-c3ccoc3)cc12.O=C(O)C(F)(F)F.O=C(O)C(F)(F)F [GSK507358]	5
Cl.Cl.NC[C@H](CC1CCCCC1)NC(=O)c1cc(Br)c(-c2ccnc3[nH]ccc23)s1 [GSK1581427]	5
COc1ccc(C[C@@H](CN)NC(=O)c2cc(Br)c(-c3ccnc4[nH]ccc34)s2)cc1.Cl.Cl [GSK1389063]	0
Cl.Oc1cc(-c2nc(-c3ccccc3)[nH]c2-c2ccncc2)ccc1Cl [SB-386023]	33
Nc1nc(Nc2ccccc2)cc(-c2ccc3c(N)n[nH]c3c2)n1 [GSK2225749]	0
O=C(NCCCN1CCOC1=O)c1cnc(NCc2cc(Cl)ccc2Cl)nc1NC1CCCC1	0
